# This is a sample that favours compounds with a hit; in the whole collection about 8.9% have one here.
# KB-3-1 tox – KB-3-1 parental cell cytotoxicity | 400,000 compounds, 1.4% hits | Potency, µM (titrated, usually from 46.1 µM), hits mostly cytotoxic | AID 1347075 | KB-3-1 viability, CellTiter-Glo ATP luminescence, 72 h; further: potency means the concentration at half of the fitted maximal effect; on the % scale 0 is the no-effect control and ±100 the full control effect; nearly all actives have a fitted effect of over 60% in size
#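 Screening of KB-3-1 cells (DMEM, 10% FBS, phenol-red free) ran from lowest to highest compound concentration; after 72 h at 37 °C viability was read luminescently and curves fitted.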
# D3 ag – D3 dopamine receptor (human) agonism; P35462; D3R DiscoveRx beta-arrestin cells, luminescence, 90 min; max activation, %; 410,000 compounds, 0.58% hits; in the data active means max activation above about 30%; further: 0% is about no effect
# Target sequence (P35462 whole entry, looked up): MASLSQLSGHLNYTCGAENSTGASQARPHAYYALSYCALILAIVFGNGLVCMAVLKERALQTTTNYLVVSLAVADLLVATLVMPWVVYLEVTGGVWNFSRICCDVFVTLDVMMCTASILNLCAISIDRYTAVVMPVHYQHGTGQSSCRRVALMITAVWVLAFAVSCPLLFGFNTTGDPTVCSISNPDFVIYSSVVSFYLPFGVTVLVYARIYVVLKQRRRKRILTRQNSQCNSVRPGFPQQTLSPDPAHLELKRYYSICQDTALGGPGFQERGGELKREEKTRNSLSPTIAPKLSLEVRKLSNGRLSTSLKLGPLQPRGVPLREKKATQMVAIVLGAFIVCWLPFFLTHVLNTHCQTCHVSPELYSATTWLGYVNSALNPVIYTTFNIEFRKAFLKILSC
#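 Cells at 1500/well, incubated overnight, then treated with pinned compounds (dopamine as control) for 90 min at 37 degrees C. DiscoveRx reagent added for 30 - 60 minutes at room temperature; luminescence read.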
# DRD3 antagonist – blocks the human D3 dopamine receptor. 360,000 compounds, 2.5% hits. AID 652054. D3R cells, DiscoveRx beta-arrestin luminescence, antagonist mode; active compounds read low. max response, negative = inhibition, %; in the data active means max response below about -50%; inconclusive means no clear call, values can overlap the other calls; further: on the % scale 0 is the no-effect control and ±100 the full control effect
#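 Cells plated overnight at 1500 cells/well, then exposed to library compounds with dopamine controls for 90 minutes at 37 degrees C. DiscoveRx reagent added for 30–60 minutes at room temperature; luminescence read, quantitative HTS format.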
# MCF10A rerep – DNA re-replication induction in MCF 10a cells | MCF 10A DNA re-replication, Hoechst nuclear intensity, 48 h | Potency, µM (top dose mostly 46.1 µM), inactives show top-dose activity, positive = re-replication, most hits filed as activators | 350,000 compounds, 2.9% hits | AID 624296; further: potency means the concentration at half of the fitted maximal effect; % of control where 0% means no effect; nearly all actives have a fitted effect of over 50% in size
# SW480 rereplic – DNA re-replication induction in SW480 cells | SW480 DNA re-replication, Hoechst DNA content imaging, 48 h | Potency, µM (titrated, usually from 46.1 µM), for the others: at the highest dose re-replication activation, hits mostly activators | 340,000 compounds, 1.8% hits | AID 624297; further: potency means the concentration at half of the fitted maximal effect; % of control where 0% means no effect; nearly all actives have a fitted effect of over 55% in size
#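 SW480 cells exposed to compounds for 48 hr at 37 C, 5% CO2, then Hoechst-stained 40 min. Nuclear DNA content imaged by fluorescence scanning (405 nm excitation, 500-530 nm emission); re-replication scored as increased high-intensity nuclei.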
# KB-V1 cytotox – KB-V1 MDR subline cytotoxicity; 400,000 compounds, 3.4% hits; KB-V1 MDR cells viability, CellTiter-Glo, 72 h; AID 1347076; Potency, µM (titrated, usually from 46.1 µM), hits mostly cytotoxic; further: potency means the concentration at half of the fitted maximal effect; on the % scale 0 is the no-effect control and ±100 the full control effect; nearly all actives have a fitted effect of over 60% in size
#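 Readout: CellTiter-Glo luminescence, 10 min after addition. Cells: KB-V1 MDR subline, 72 h at 37 degrees C with compound. Analysis: corrected, normalized data fitted to concentration-effect curves.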
# An asterisk follows results filed as active; i = inactive; ? = inconclusive; / = no result shown; [ ] = another dose, or the depositor's remark. Unless noted, the call rests on the fitted dose curve; in most records, active means well fitted curve in the direction sought with a large enough effect; inconclusive means small, poorly fitted or top-dose-only effect, or another doubt; inactive means no such curve, though single readings can be large; an effect the other way counts as inactive or inconclusive.
SMILES,KB-3-1 tox,D3 ag,DRD3 antagonist,MCF10A rerep,SW480 rereplic,KB-V1 cytotox
CCc1cccc(C)c1NC(=O)NC1COc2ccccc2C1 (stereo not drawn),i,-12,/,/,/,i
CCOc1ccc(-c2nc(Cn3c(=O)cc(-c4ccccc4)c4c(C)nn(C)c43)c(C)o2)cc1OC,i,-13,/,/,/,i
CCOc1ccc(-c2c(C(=O)N/N=C/c3cccnc3)nnn2-c2nonc2N)cc1,i,-10,15,-3%,-30%,i
C/C(=N\NC(=O)C(c1ccccc1)c1ccccc1)c1ccccn1,13µM*,-22,-76*,?,-37%,i
COc1ccc(/C=C/C(=O)OCC(=O)c2cc(C)ccc2C)cc1,i,-3,-8,/,/,i
Cc1cccc(N2CCN(C(=S)c3ccc(-c4ccccc4[N+](=O)[O-])o3)CC2)c1,16µM*,-19,20,?,?,?
Cc1ccccc1OCCN1CCCC1,i,-13,?,9%,-12%,?
CCN1CCN(CCNC(=O)c2ccc(/C=C3/Sc4ccccc4N(Cc4cccc(Cl)c4)C3=O)cc2)CC1,?,-21,10,21µM*,7%,?
COc1ccc(CNc2ccc3c(c2)ncn3C)cc1OC,?,1,14,24%,10µM*,?
CN1CCN(c2nc3cc(C(F)(F)F)ccc3n3cccc23)CC1,i,-72,-52*,?,-6%,?
CCOC(=O)CNC(=S)N(Cc1ccc(C)cc1)Cc1ccc(C)o1,i,-2,20,16%,-3%,16µM*
O=C(/C=C/c1ccc([N+](=O)[O-])cc1)Nc1cccc(S(=O)(=O)NC2=NCCCCC2)c1,i,1,5,10%,1%,18µM*
Fc1cccc(/C=N/NC(=S)Nc2ccccc2Cl)c1,i,-7,-24,6%,/,i
O=C(Nc1ccc(Cl)cc1F)C1CCCN(C2=NS(=O)(=O)c3ccccc32)C1 (stereo not drawn),i,5,0,7%,9%,i
Cc1ccc(NC(=O)CCN2CCC(Cc3ccccc3)CC2)cc1,i,-17,-53*,5%,0%,?
Cn1cc(CN2CCCC(C(=O)Nc3cccc(-c4cc5ccccc5[nH]4)c3)C2)cn1 (stereo not drawn),?,-7,-68*,?,?,i
CCC1CCCCN1c1cc(C)nc2cc(-c3cccc(C)c3)nn12 (stereo not drawn),i,-1,0,3.5µM*,?,i
COc1ccc(S(=O)(=O)N2CCN(C(=O)C3CC3)CC2)cc1Br,i,-3,6,18%,-1%,i
OCCN1CCN(Cc2cc(Br)cc(Br)c2O)CC1,i,-26,-51*,0%,0%,?
CCOC(=O)c1c(/N=C/N(C)C)sc(/C=N/Nc2ccccc2)c1-c1ccccc1,i,2,36,21µM*,?,i
CCN(CC)C(=O)[C@H]1CC(CC(=O)NCCc2ccccn2)C(=O)N2CCc3c([nH]c4ccc(OC)cc34)[C@]12C (stereo partly drawn),i,-33,-19,?,2%,i
CN1CCN(c2ccc(NC(=O)c3cccs3)cc2)CC1,i,-2,?,-29%,?,i
C[C@@H]1[C@H](c2ccccc2)OCCS(=O)(=O)N1Cc1ccccc1,i,/,/,/,/,i
CCOc1ccc(-c2ccc(NS(=O)(=O)c3ccc(C)cc3)cc2)nn1,i,-3,/,/,/,i
CN(C)CCNc1ncnc2ccccc12,i,-10,-9,0%,1%,i
SMILES,KB-3-1 tox,D3 ag,DRD3 antagonist,MCF10A rerep,SW480 rereplic,KB-V1 cytotox
O=C(C[n+]1c(Cl)cc(Cl)c2ccccc21)c1ccccc1,i,/,/,/,/,i
CSc1ncc(C(=O)Nc2ccccc2C(F)(F)F)c(-c2ccccc2)n1,i,-15,/,/,/,i
CCCOc1ccc(C2CC(=O)Nc3c2c(C)nn3-c2nncc(-c3cccc(OC)c3)n2)cc1OC (stereo not drawn),i,-14,/,/,/,i
O=C1c2cccc3cccc(c23)C(=O)N1CCN1CCN(C(=S)Nc2ccccc2)CC1,i,-8,-17,10%,14%,18µM*
CSc1cccc(Nc2cc(C(=O)NCCCN(Cc3ccccc3)C(C)C)c3ccccc3n2)c1,i,-14,/,/,/,16µM*
CCOc1ccccc1NC(=O)Cn1nnc(C(=O)NCc2ccco2)c1N,0.01µM*,-11,?,0.13µM*,?,0.26µM*
O=C(CCc1ccccc1)NC(=S)Nc1ccc(S(=O)(=O)N2CCOCC2)cc1,?,-5,-11,?,64%,4.6µM*
COc1ccc(CC(=O)NCC2COc3ccccc3O2)cc1 (stereo not drawn),i,2,0,0%,-8%,?
CC(/C=C1\SC(=S)N(NC(=O)c2ccc(C)cc2)C1=O)=C\c1ccccc1,i,-7,-52*,14%,12%,i
N#C/C(=C/c1ccc(N2CCOCC2)o1)c1ccc(Cl)cc1,i,-17,-105*,-7%,-8%,?
COc1ccc(C2CC(=O)N(CC(=O)NCC3CCCO3)c3ccccc3S2)cc1OC (stereo not drawn),i,3,4,-3%,-6%,i
C[C@H](CCCC/C=C/C(=O)O)O[C@@H]1O[C@@H](C)[C@H](O)C[C@H]1O,i,44*,3,5%,-6%,i
CCOc1ccccc1NC(=O)CN1C(=O)COc2ccc(S(=O)(=O)NC3CCCC3)cc21,i,-12,/,/,/,i
CCCCN1CC(COCc2ccccc2)Oc2cccc(OCCN3C(=O)[C@@H]4[C@H](C3=O)C3C=C[C@H]4C3)c2S1(=O)=O (stereo partly drawn),?,14,51,?,0%,15µM*
Cc1cc(C(=O)COC(=O)c2ccc(Br)o2)c(C)n1C,i,-2,-10,-3%,-3%,i
COc1ccccc1CNC(=O)C(CC(C)C)N1Cc2ccccc2C1=O (stereo not drawn),i,-1,/,/,/,i
COc1ccc(/C=N/NC(=O)c2cnccn2)c(OC)c1OC,i,-5,-4,-1%,2%,i
CCOC(=O)C(=CNc1cc(C)nn1-c1ccc(Cl)cc1)C(=O)OCC,i,10,2,?,-2%,i
CC(C)c1ccc2c(c1)NC(c1ccc(F)cc1)=NC(c1cccs1)=N2,i,3,/,/,/,?
CC(C)c1ccccc1OCC(O)CN1CCN(S(=O)(=O)c2ccc([N+](=O)[O-])cc2)CC1 (stereo not drawn),6.5µM*,-18,-55*,8%,27%,?
CC(C)=CCC[C@H](C)CC1Cc2[nH]c(=S)[nH]c(=O)c2C(c2ccc(F)cc2)O1 (stereo partly drawn),i,7,11,/,/,i
CC(C)(C)c1ccc(OCCN2CCCC2)cc1,i,-20,-94*,5%,1%,i

# Bioassay records as filed in PubChem.
